Bioassay records: PubChem BioAssay, National Center for Advancing Translational Sciences (NCATS)
TGFb inhibitor = qHTS for Inhibitors of TGF-b; Potency, µM (top dose mostly 46.1 µM), inactives show at the top dose activity, negative = inhibition, usual class: inhibitors; AID 588855, 2011; HepG2 CAGA-GFP TGF-b/SMAD3 reporter, GFP fluorescence, 18 h; TGF-beta stimulated, 500 pg/mL final; actives 1.2% (n = 410,000); note: potency is the fitted concentration of half-maximal effect; % is set by controls: 0 for no effect and ±100 for the full control effect; nearly all actives have a fitted effect of over 65% in size
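GFP signal (ex488/em500-530) from TGF-beta-stimulated HEPG2 CAGA-GFP cells, 500 pg/mL final, 18 h at 37 degrees C in DMEM plus 1% FBS, normalized to unstimulated and DMSO-stimulated controls.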
IL-1B inflam inh = qHTS for Inhibitors of Inflammasome Signaling: IL-1-beta AlphaLISA Primary Screen | THP-1 LPS/ATP IL-1B secretion, AlphaLISA, 16 h; hits give low values | activity change, % at 57.5 µM | actives 4.7% (n = 360,000) | AID 743279, 2014; in the data active = activity change below about -50%; inconclusive = mostly about -30% to -49%; note: % is set by controls: 0 for no effect and ±100 for the full control effect
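Secreted IL-1B measured by AlphaLISA bead assay after 16 h compound exposure of THP-1 cells; compounds (final up to 57.5 uM) added 1 h before LPS (250 ng/mL) and ATP (1.25 mM) stimulation; lower signal means less secretion.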
DT40 TDP1 CPT = qHTS for Inhibitors of human tyrosyl-DNA phosphodiesterase 1 (TDP1): qHTS in cells in presence of CPT; Potency, µM (top dose mostly 46.2 µM), for inactives: at the top dose activity change, negative = growth inhibition, most hits filed as inhibitors; chicken DT40 Tdp1-/-;hTDP1 cells + 20 nM CPT, ATP luminescence, 48 h; actives 12% (n = 420,000); note: potency is the fitted concentration of half-maximal effect; % is set by controls: 0 for no effect and ±100 for the full control effect; nearly all actives have a fitted effect of over 55% in size
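Cell growth measured by CellTiter-Glo luminescence after a minimum 48 h, 37 C compound exposure with 20 nM CPT in Tdp1-knockout DT40 cells stably expressing hTDP1, seeded 400/well; qHTS titration format.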
HepG2 tox = qHTS for Inhibitors of TGF-b: Cytotox Counterscreen | AID 588856, 2011 | actives 0.76% (n = 410,000) | HepG2 CAGA-GFP viability, ATP luminescence, 18 h | Potency, µM (doses to about 46.1 µM), for inactives: at the top dose activity change, negative = cytotoxicity, actives largely listed as cytotoxic; note: potency is the fitted concentration of half-maximal effect
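HepG2 CAGA-GFP cells (1000/well, DMEM with 1% FBS) received compound, then TGF-beta at 500 pg/mL final, and were incubated 18 hours at 37 degrees C. Viability was read by CellTiter-Glo luminescence. Media-only wells were set as complete cell-killing and DMSO as no toxicity.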
DT40 TDP1 no CPT = qHTS for Inhibitors of human tyrosyl-DNA phosphodiesterase 1 (TDP1): qHTS in cells in absence of CPT. actives 15% (n = 420,000). Potency, µM (series often up to 46.2 µM), inactives show at the highest dose activity change, negative = growth inhibition, usual class: inhibitors. DT40 Tdp1-/- hTDP1 cells, no CPT, ATP luminescence, 48 h; note: potency is the fitted concentration of half-maximal effect; % is set by controls: 0 for no effect and ±100 for the full control effect; nearly all actives have a fitted effect of over 55% in size
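Chicken DT40 Tdp1-/- cells stably complemented with human TDP1 were seeded at 400 cells/well with DMSO in place of 20 nM camptothecin. After compound pinning, cells grew at least 48 hr at 37 °C; viability read by CellTiter-Glo luminescence.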
TDP1 inh = qHTS Assay for Inhibitors of Tyrosyl-DNA Phosphodiesterase (TDP1); Tyrosyl-DNA phosphodiesterase 1 (Homo sapiens), Q9NUW8; recombinant TDP1, AlphaScreen DNA substrate cleavage; Potency, µM (highest dose often 130 µM), without a hit: top-dose activity change, negative = inhibition, actives largely listed as inhibitors; actives 0.28% (n = 350,000); note: potency is the fitted concentration of half-maximal effect; % is set by controls: 0 for no effect and ±100 for the full control effect; nearly all actives have a fitted effect of over 40% in size
Target sequence (Q9NUW8 whole entry, looked up): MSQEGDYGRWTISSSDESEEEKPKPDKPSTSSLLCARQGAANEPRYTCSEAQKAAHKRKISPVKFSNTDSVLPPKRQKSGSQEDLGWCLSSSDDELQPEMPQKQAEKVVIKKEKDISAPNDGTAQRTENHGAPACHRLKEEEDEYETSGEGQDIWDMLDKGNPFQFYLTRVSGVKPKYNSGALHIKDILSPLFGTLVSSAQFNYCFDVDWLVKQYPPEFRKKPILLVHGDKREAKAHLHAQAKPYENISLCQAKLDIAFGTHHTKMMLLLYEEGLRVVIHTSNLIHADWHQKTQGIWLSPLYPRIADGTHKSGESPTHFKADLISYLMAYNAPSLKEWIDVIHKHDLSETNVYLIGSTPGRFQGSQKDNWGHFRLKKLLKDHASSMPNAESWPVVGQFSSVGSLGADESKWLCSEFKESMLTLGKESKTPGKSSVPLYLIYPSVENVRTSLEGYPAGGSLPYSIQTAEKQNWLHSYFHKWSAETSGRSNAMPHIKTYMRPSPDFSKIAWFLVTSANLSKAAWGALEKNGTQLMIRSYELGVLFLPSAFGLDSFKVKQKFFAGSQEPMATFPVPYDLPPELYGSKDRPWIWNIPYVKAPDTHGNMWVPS
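Signal: AlphaScreen proximity between streptavidin donor and anti-FITC acceptor beads on intact substrate. Reaction: Tdp1 1 nM, substrate 15 nM final, 5 min RT after 15 min compound preincubation.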
Active calls of the source: *; [ ] = dose if it differs, or a comment. A selection: hits, their analogues and other compounds. The true share with any hit is near 19%. Unless noted, calls come from the whole dose curve; as a rule, active = well fitted curve in the direction sought with a large enough effect; inconclusive = small, poorly fitted or top-dose-only effect, or another doubt; inactive = no such curve, though single readings can be large; an effect the other way counts as inactive or inconclusive.

Results for Cc1ccc(-c2nc(=O)[nH]c3ccc(Br)cc23)cc1 ?
TGFb inhibitor: 10%; IL-1B inflam inh: -15; DT40 TDP1 CPT: inconclusive; HepG2 tox: -20%; DT40 TDP1 no CPT: inconclusive; TDP1 inh: 4%

What do the screens show for `CCc1ccccc1NC(=O)c1cnn2c(C(F)(F)F)cc(-c3ccc(OC)c(OC)c3)nc12`?
TGFb inhibitor: 2%; HepG2 tox: -1%; TDP1 inh: 0%

How did CN(CC(=O)Nc1ccc(F)cc1)C(=O)COC(=O)Cc1c(F)cccc1Cl do in these assays?
TGFb inhibitor: 0%; IL-1B inflam inh: -17; DT40 TDP1 CPT: -12%; HepG2 tox: -27%; DT40 TDP1 no CPT: 6.5µM*

What do the screens show for `COc1cc(Cl)c(NC(=O)CCc2nc3cccnc3n2-c2ccccc2)c(OC)c1`?
TGFb inhibitor: -3%; DT40 TDP1 CPT: inconclusive; HepG2 tox: -4%; DT40 TDP1 no CPT: inconclusive; TDP1 inh: 12%

What do the screens show for `CCC1Oc2ccc(C)cc2N(CC(=O)N(Cc2ccc(C)o2)C2CC(C)(C)NC(C)(C)C2)C1=O` (centres undefined)?
TGFb inhibitor: inconclusive; DT40 TDP1 CPT: 18µM*; HepG2 tox: 13µM*; DT40 TDP1 no CPT: inconclusive; TDP1 inh: 5%[56.1 µM]

What do the screens show for `COc1ccc(C(=O)c2c[nH]c(C(=O)NCc3ccco3)c2)cc1`?
TGFb inhibitor: 27%; IL-1B inflam inh: -4; DT40 TDP1 CPT: -14%; HepG2 tox: -1%; DT40 TDP1 no CPT: inconclusive; TDP1 inh: 2%

What do the screens show for `CCCN1CNc2c(c(=O)[nH]c(=S)n2CCc2ccc(OC)cc2)C1`?
DT40 TDP1 CPT: 7%; DT40 TDP1 no CPT: -18%; TDP1 inh: 0%

Results for COc1ccc(-c2cn(/N=C/c3ccc(Cl)cc3Cl)c(N)n2)cc1 ?
TGFb inhibitor: inconclusive; IL-1B inflam inh: -66*; DT40 TDP1 CPT: 23µM*; HepG2 tox: 3%; DT40 TDP1 no CPT: inconclusive; TDP1 inh: 9%

Results for Cc1ccc(C)c(N2CCN(c3nc4ccccc4c(=O)n3-c3ccccc3)CC2)c1 ?
TGFb inhibitor: -12%; DT40 TDP1 CPT: 10µM*; HepG2 tox: -2%; DT40 TDP1 no CPT: 9.2µM*; TDP1 inh: 2%

How did Cc1ccc(S(=O)(=O)CC(=O)N(CCCN(C)C)c2nc3ccc(C)cc3s2)cc1 do in these assays?
TGFb inhibitor: 0%; IL-1B inflam inh: -55*; DT40 TDP1 CPT: 3%; HepG2 tox: -39%; DT40 TDP1 no CPT: -4%

How did CC1CCCC(C)N1C(=O)COC(=O)c1c[nH]c2ccccc12 (centres undefined) do in these assays?
TGFb inhibitor: -8%; IL-1B inflam inh: -7; DT40 TDP1 CPT: -8%; HepG2 tox: -14%; DT40 TDP1 no CPT: 3.3µM*; TDP1 inh: 1%

How did O=c1c(-c2ccccc2)n[nH]c2ccccc12 do in these assays?
TGFb inhibitor: inconclusive; IL-1B inflam inh: 2; DT40 TDP1 CPT: -6%; HepG2 tox: 0%; DT40 TDP1 no CPT: inconclusive; TDP1 inh: -3%

Results for O=C1Nc2ccc(Br)cc2/C1=C/C1CC=CCC1 (centres undefined) ?
TGFb inhibitor: inconclusive; IL-1B inflam inh: -99*; DT40 TDP1 CPT: 18µM*; HepG2 tox: -29%; DT40 TDP1 no CPT: inconclusive; TDP1 inh: -4%
